# Reference: PubChem BioAssay AID456 (Sanford-Burnham Center for Chemical Genomics, 2006)
# Out of some 10,000 compounds screened, about 25 (0.2%) were called active. The list comes from a sample in which actives are over-represented; it also holds similar structures and randomly drawn compounds. Results with a measured potency or affinity are listed apart. Unmarked numbers belong to inactive results.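 How the source made its calls: active means top tenth filtered wells with inhibition above zero that passed visual or statistical confirmation; inactive means the rest, including hits rejected on review.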
# Assay: suppression of endothelial VCAM-1 upregulation – imaging, high-content imaging, pooled HUVEC, TNFa stimulus (AID 456);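 on inhibition: VCAM-1 immunofluorescence minus red nonspecific channel after plate median normalization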
# Conditions: HUVEC TNFa-induced VCAM-1 surface expression, immunofluorescence imaging;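 compounds screened at 5 µM final in the well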
row,SMILES,inhibition
1,c1cc(C(c2nnnn2C2CCCC2)N2CCOCC2)ccn1 (centres undefined),inactive
2,O=S1(=O)C=C(Sc2nnc(-c3ccccc3)o2)c2ccccc21,inactive
3,Cc1cccn2c(=O)c3cc(C#N)c(=NC(=O)c4ccncc4)n(Cc4ccco4)c3nc12,inactive
4,CCOCCCNC(=O)C1CCCN(S(=O)(=O)CC)C1 (centres undefined),inactive
5,COc1ccc(NC(=O)c2cc(C(C)C)on2)c(OC)c1,inactive
6,CCOc1ccc2cc(C#N)c(SCC(=O)N3CCCC3)nc2c1,inactive
7,CCOc1ccc2cc(C#N)c(SCC(=O)N3CCOCC3)nc2c1,inactive
8,CCOC(=O)CN1CC23C=CC(O2)C(C(=O)Nc2ccc(OCC)cc2)C3C1=O (centres undefined),inactive
9,Cc1ccnc2c(N3C(=O)C4C5C=CC(C5)C4(C)C3=O)cccc12 (centres undefined),inactive
10,CSc1ncc(Cl)c(C(=O)Nc2ccc(S(=O)(=O)N3CCOCC3)cc2)n1,inactive
11,Cc1ccccc1-c1nc2ccccc2c(=O)n1C1CCS(=O)(=O)C1 (centres undefined),inactive
12,O=C(CSc1nnc(-c2ccccc2)o1)N1CCN(c2ccccc2)CC1,inactive
13,O=C(NCc1ccccc1)C1CCCN1S(=O)(=O)c1cccc2cccnc12 (centres undefined),inactive
14,Cc1cn2c(-c3ccncc3)nnc2s1,inactive
15,O=c1[nH]c(NCc2ccccc2)nc2c1CCCC2,inactive
16,COc1ccc(OCC(=O)N2CCN(C(=O)COc3ccc(Br)cc3)CC2)cc1,inactive
17,Cc1cc(-c2ccccc2)c(C#N)c(N)n1,inactive
18,CCOC(=O)N1CCC(N2C(=O)c3ccccc3C2Nc2ccccc2C)CC1 (centres undefined),inactive
19,CCCCN(CCCC)CCn1cnc2c([nH]c3ccc(OC)cc32)c1=O,inactive
20,COc1ccc2cc3cc(C(=O)NCC4CCCO4)oc3nc2c1 (centres undefined),inactive
21,Cc1ccc2oc(=O)c3cnn(CC(=O)N4CCCCC4C)c3c2c1 (centres undefined),inactive
22,Cc1ccc(S(=O)(=O)N2CCCC(c3nnc4n3-c3ccccc3SC4)C2)cc1 (centres undefined),inactive

row,SMILES,inhibition
1,COc1cccc(NC(=O)CN2CCN(c3ccccc3F)CC2)c1,inactive
2,CCOC(=O)c1cc2c(=O)n3ccccc3nc2n(CC(C)C)c1=NC(=O)c1ccco1,inactive
3,COc1ccc(Cl)c(NC(=O)NCCN2CCN(c3ccccc3)CC2)c1,inactive
4,CCOC(=O)CNC(=O)c1c(C)nn(-c2ccccc2)c1Cl,inactive
5,Cc1n[nH]c(C)c1S(=O)(=O)N1CCCCCC1,inactive
6,CCOc1ccc(N(CC(=O)Nc2ccc(C)c(C)c2)S(=O)(=O)c2c(C)noc2C)cc1,inactive
7,CCOC(=O)N1CCC(N2C(=O)c3ccccc3C2Nc2cc(Cl)c(OC)cc2OC)CC1 (centres undefined),72.7% (active)
8,CN(C)c1ccc(NC(=O)CSCc2nc3c(nnn3Cc3ccc(F)cc3)c(=O)[nH]2)cc1,inactive
9,CCSc1oc(-c2cccs2)nc1S(=O)(=O)c1ccccc1,inactive
10,Cc1ccccc1-c1nc(CN2CCC(C(=O)N3CCC(C(N)=O)CC3)CC2)c(C)o1,inactive
11,Cn1c(=O)cc(OCCCC(=O)N2CCCCC2)c2ccccc21,102%
12,C=C(Cl)COC(=O)[C@H]1C2C=CC(C2)C1C(=O)O (some centres undefined),inactive
13,CCOC(=O)c1c(C)oc2ccc(O)c(CN(C)C)c12,inactive
14,CCC(c1c(C)n(C)n(-c2ccccc2)c1=O)c1c(C)n(C)n(-c2ccccc2)c1=O,inactive
15,CCCN1CCN(CCCNC(=O)Cn2nc(-c3ccc(Cl)cc3)ccc2=O)CC1,inactive
16,O=C1c2oc3ccccc3c(=O)c2C(c2ccccn2)N1Cc1ccccc1 (centres undefined),inactive
17,COc1ccccc1N1CC(C(=O)Nc2cccc(C(=O)O)c2)CC1=O (centres undefined),inactive
18,CCOC(=O)c1cccc(NC(=O)CSc2nnc(-c3ccoc3C)n2CCOC)c1,inactive
19,O=C(CSc1nc2ccsc2c(=O)n1NC(=O)c1ccccc1)Nc1nccs1,inactive
20,c1ccc(OCCCn2nnc(-c3cccnc3)n2)cc1,inactive
21,COc1ccc2cc(C(c3nnnn3C(C)(C)C)N3CCc4ccccc4C3)c(=O)[nH]c2c1 (centres undefined),inactive
22,CN(c1ccccc1)C(c1ccc(F)cc1)c1nnnn1CC1CCCO1 (centres undefined),inactive

row,SMILES,inhibition
1,CCOC(=O)c1ccc(NC(=O)CSCc2ccco2)cc1,inactive
2,CCOC(=O)c1sc(NS(=O)(=O)c2ccc(NC(C)=O)cc2)nc1C,inactive
3,O=S(=O)(NCCCCCNS(=O)(=O)c1ccccc1)c1ccccc1,inactive
4,Cc1cc(C)n(C(=O)C23CC4CC(CC(C4)C2)C3)n1,inactive
5,CC(=O)OCC(=O)[C@@]1(O)[C@H](C)C[C@H]2[C@@H]3CCC4=CC(=O)C=C[C@]4(C)[C@@]3(F)[C@@H](O)C[C@@]21C,inactive
6,O=C(Nc1ccccc1N1CCN(C(=O)c2ccc(Cl)cc2)CC1)c1cc2ccccc2o1,inactive
7,COc1ccc(CCNC(=O)C2CCN(Cc3nc(-c4cccc(Cl)c4)oc3C)CC2)cc1OC,76.3%
8,CC(=O)Nc1ccc(Cc2ccncc2)cc1,inactive
9,O=C(NCCN1CCOCC1)c1ccc2c(c1)N(Cc1ccccc1)C(=O)CS2,inactive
10,COc1cc(CNc2ccc(N3CCOCC3)c(C(=O)O)c2)ccc1OCC(N)=O,inactive
11,Cc1cc(Cl)ccc1NC(=O)CSc1nnc(Cc2cccs2)n1Cc1ccco1,inactive
12,Cc1nc2ccccn2c(=O)c1CCN1CCC(C(=O)c2ccc(F)cc2)CC1,inactive
13,Cc1ccc2nc(C(F)(F)F)c(C#N)c(N)c2c1,74.6% (active)
14,COc1cc2c(cc1OC)C(c1cccnc1)CC(=O)N2 (centres undefined),inactive
15,Nc1cc(N)cc(-c2nc3ccccc3o2)c1,inactive
16,COc1ccc(N2CCN(Cc3nc(-c4ccc(Cl)cc4Cl)no3)CC2)cc1,inactive
17,Cc1ccc(NC(=O)c2ccco2)c(NC(=O)CN2C(=O)c3ccccc3C2=O)c1,inactive
18,COc1ccc2oc(C)c(C(=O)Cn3ccnc3)c2c1,inactive
19,Cc1cccc(-c2nnc(SCC#N)n2-c2cccc(Cl)c2)c1,inactive
20,Cn1c(=O)c2c(nc(SCCCO)n2Cc2ccccc2Cl)n(C)c1=O,inactive
21,Cc1ccc(N2CCN(C(=S)c3ccc(N(C)C)cc3)CC2)cc1,inactive
22,CCOC(=O)c1ccccc1NC1c2ccccc2C(=O)N1C1CCN(C(=O)OCC)CC1 (centres undefined),inactive

row,SMILES,inhibition
1,COc1ccc(Br)cc1S(=O)(=O)N1CCOCC1,inactive
2,CC(C)n1c(=NC(=O)c2ccco2)c(C#N)cc2c(=O)n3ccccc3cc21,78.9% (active)
3,COc1ccc2ccccc2c1CN1CCN(C)CC1,inactive
4,COc1ccc(-c2nn3c(-c4ccncc4)nnc3s2)cc1OC,inactive
5,O=C(c1cnn2c1NC(c1ccco1)CC2C(F)(F)F)N1CCN(c2cccc(Cl)c2)CC1 (centres undefined),inactive
6,COc1ccc(C)cc1-n1c(N)c(C#N)c(C#N)c1-c1ccc(OC)c(OC)c1OC,77% (active)
7,CC1(C)CC(CCNC(=O)c2ccco2)CC(C)(C)N1,inactive
8,Cc1cc(=O)n2[nH]c(-c3ccc(Cl)cc3)cc2n1,inactive
9,CCOc1ccc2cc(C#N)c(SCC(=O)N3CCC(C)CC3)nc2c1,69.1% (active)
10,C=CCSC1=C(C#N)C(c2ccccc2OCC)CC(=O)N1 (centres undefined),inactive
11,CCN(CC)C(=O)CSc1nnc([C@@H](N)Cc2ccccc2)o1,inactive
12,CC(C)(C)OC(=O)N1CCC(C(=O)N2CCCCCC2)CC1,inactive
13,CC1CC(C)CN(Cc2nc3c(c(=O)n(C)c(=O)n3C)n2Cc2ccccc2Cl)C1 (centres undefined),inactive
14,O=S(=O)(c1ccc2ccccc2c1)N1CCCCC1,inactive
15,Cc1occc1C(=O)N1CCN(Cc2ccccc2)CC1,inactive
16,O=C(NCCN1CCOCC1)c1csc2c1CCCC2,inactive
17,CCOc1ccc(N(CC(=O)NC2CCCC2)S(=O)(=O)c2c(C)[nH]c(=O)[nH]c2=O)cc1,inactive
18,Nc1nc(CN2CCOCC2)cs1,inactive
19,O=C(/C=C1\NC2(CCCC2)Cc2ccccc21)N1CCOCC1,inactive
20,COCCn1c(COc2ccc(Cl)cc2)nnc1SCC(N)=O,inactive
21,CC1Cc2ccccc2N1C(=O)CSc1nnc2n1C(C)(C)Cc1ccccc1-2 (centres undefined),inactive
22,Cn1ccnc1SCC(=O)Nc1ccc2ccccc2c1,inactive

row,SMILES,inhibition
1,O=C(Nc1ccc(N2CCOCC2)c(F)c1)c1ccncc1,inactive
2,COc1cc2c(C)nc(C)c(C#N)c2cc1OC,inactive
3,c1cc2c(cc1Nc1nc(-c3ccc4c(c3)OCO4)cs1)OCCO2,inactive
4,O=C(CC1Oc2ccccc2NC1=O)NCCCN1CCOCC1 (centres undefined),inactive
5,CCn1nnc(NC(=O)c2cc3ccccc3o2)n1,inactive
6,COc1ccccc1N1CCN(C(=O)CSc2nc3ncnc(N)c3[nH]2)CC1,inactive
7,CN(C)c1ccc(C(=O)OCC(=O)NC2CCCCC2)cc1,inactive
8,N#Cc1c2n(c(=O)[nH]c1=O)CCCCC2,inactive
9,CCOC(=O)Cn1nc(-c2ccc(Cl)cc2)cc1N,inactive
10,O=C(NCCN1CCOCC1)C1CC(=O)N(c2ccc(F)c(Cl)c2)C1 (centres undefined),inactive
11,Cc1cc(Br)c(S(=O)(=O)n2nnc3ccccc32)cc1C,inactive
12,O=C(NCCC1=CCCCC1)C1CC(=O)N(C2CCCCCC2)C1 (centres undefined),inactive
13,CCOC(=O)Cc1nnc(NC(=O)c2ccccc2OCC)s1,inactive
14,CC1CCc2nn(CC(=O)NCc3ccc4c(c3)OCO4)cc2C1 (centres undefined),inactive
15,CCN1C(=O)c2cccc3c(NC(=O)c4ccc5c(c4)OCCO5)ccc1c23,inactive
16,Cc1nnc(NC(=O)c2ccccc2F)s1,inactive
17,CCOc1ccc(-c2cc(C(=O)N3CCN(c4ccccn4)CC3)c3ccccc3n2)cc1,inactive
18,CCn1c(-c2cc(Br)ccc2O)n[nH]c1=S,inactive
19,COC(=O)c1ccccc1NC(=O)CSc1nc2c(c(=O)n(C)c(=O)n2C)n1C,inactive
20,CC1(C)C(c2ccccc2)=NC(c2ccccc2)N1O (centres undefined),inactive
21,CCOC(=O)c1c(NC(=O)CSc2nnc(-c3cccnc3)o2)sc(C)c1C,inactive
